Measured values as given in PubChem BioAssay (Tox21).
Values without a mark were called inactive. Records with an inconclusive call do not appear. Where a call stands in place of a potency, no number is given. The source made the active and inactive calls. Unless noted, calls come from the whole dose curve; as a rule, active = well fitted curve in the direction sought with a large enough effect in the repeat runs; inconclusive = weak or mixed curves; inactive = no such curve, though single readings can be large; an effect the other way counts as inactive or inconclusive.

Tests used:
[1] = biological target: Luciferin 4-monooxygenase (Photinus pyralis) (UniProt P08659); assay: qHTS assay to identify small molecule inhibitors of firefly luciferase (AID 1224835); note: nearly all actives have a fitted effect of over 25% in size; note: potency is the fitted concentration of half-maximal effect
How it was run: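 Biochemical qHTS: compounds run as interplate titrations against purified firefly enzyme, with D-luciferin and ATP each at its KM concentration. Light output recorded by CCD imaging.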

[2] = qHTS assay to identify small molecule agonists of the constitutive androstane receptor (CAR) signaling pathway - cell viability counter screen (AID 1224836); note: nearly all actives have a fitted effect of over 45% in size; note: potency is the fitted concentration of half-maximal effect
How it was run: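 23 h treatment, 37 C, 5% CO2. Cell line: HepG2 stably expressing hCAR with a CYP2B6-2.2kb construct. Co-treatment: PK11195, 0.75 uM final. Read-out: CellTiter-Fluor fluorescence intensity.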

[3] = qHTS assay to identify small molecule antagonists of the constitutive androstane receptor (CAR) signaling pathway - cell viability counter screen (AID 1224837); note: nearly all actives have a fitted effect of over 45% in size; note: potency is the fitted concentration of half-maximal effect
How it was run: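 CITCO at 50 nM final was added alongside compounds (15 concentrations) to double-stable hCAR/CYP2B6-2.2kb HepG2 cells. Following 23 hr at 37 C, cell viability was quantified by CellTiter-Fluor fluorescence intensity.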

[4] = qHTS assay to identify small molecule antagonists of the estrogen related receptor signaling pathway with the pleiotropic PPARgamma coactivator (PGC) from Tox21 10K library - cell viability counter screen (AID 1224840; active = well fitted cell-killing curve with a large enough effect in the repeat runs, not every such curve was filed as active; note: nearly all actives have a fitted effect of over 40% in size)
How it was run: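 Readout: fluorescence intensity from CellTiter-Fluor after 30 min at 37 C/5% CO2. Preceded by 17.5 h treatment of PGC/ERR cells with DMSO-dissolved compounds, added 6 h post-seeding.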

[5] = qHTS assay to identify small molecule antagonists of the estrogen related receptor signaling pathway with the pleiotropic PPARgamma coactivator (PGC) from Tox21 10K library (AID 1224841; call rule not given here; note: actives are mostly falling curves and most rising ones were filed inactive; nearly all actives have a fitted effect of over 50% in size; note: potency is the fitted concentration of half-maximal effect)
How it was run: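 One-Glo luminescence, measured after half an hour at room temperature, quantified reporter output of PGC/ERR cells. These had been plated at 2,000 per well, incubated 6 h, dosed with compounds in DMSO, then kept 18 h at 37 C.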

[6] = qHTS assay to identify small molecule agonists of the estrogen related receptor signaling pathway with the pleiotropic PPARgamma coactivator (PGC) from Tox21 10K library (AID 1224842); note: nearly all actives have a fitted effect of over 15% in size
How it was run: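 PGC/ERR reporter cell line, 2,000 cells per well, incubated 6 h at 37 C before 23 nL compound in DMSO was added. After 18 h at 37 C, One-Glo luminescence read following 30 min at room temperature.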

[7] = biological target: Thyrotropin receptor (Homo sapiens) (UniProt P16473); assay: qHTS assay to identify small molecule agonists of the thyroid stimulating hormone receptor (TSHR) signaling pathway (AID 1224843; calls by dose curve; note: nearly all actives have a fitted effect of over 45% in size; note: potency is the fitted concentration of half-maximal effect)
How it was run: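 Agonist-mode screen: TSHR HEK293 cells received test chemicals for half an hour at room temperature, then HTRF cAMP detection reagents for one hour prior to fluorescence measurement. Each chemical ran as a 15-concentration series, triplicated.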

[8] = qHTS assay to identify small molecule agonists of the hypoxia (HIF-1) signaling pathway - cell viability counter screen (AID 1224844; calls by dose curve; note: nearly all actives have a fitted effect of over 50% in size; note: potency is the fitted concentration of half-maximal effect)
How it was run: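 In this counter screen, HRE-bla ME-180 cell viability after 17 hrs of compound exposure at 37C was read by CellTiter-Glo luminescence, multiplexed with the beta-lactamase reporter measurement.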

[9] = qHTS assay to identify small molecule agonists of H2AX (AID 1224845; active = well fitted activation curve with a large enough effect in the signal ratio in the repeat runs, not every such curve was filed as active; the % refers to the signal ratio; note: potency is the fitted concentration of half-maximal effect)
How it was run: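 Wild-type CHO-K1 cells, plated overnight, exposed 3hr at 37C to 15 concentrations (0.76% DMSO final). Lysed, then HTRF anti-pH2AX (S139) cryptate and anti-H2AX-d2 antibodies, 24 hr room temperature; 665/620 nm emission read.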

[10] = qHTS assay to identify small molecule antagonists of the estrogen related receptor (ERR) signaling pathway from Tox21 library (AID 1224848); note: nearly all actives have a fitted effect of over 50% in size; note: potency is the fitted concentration of half-maximal effect
How it was run: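 Quantitative high-throughput format: ERR reporter cells (2,000/well) pre-incubated 6 h, treated 18 h at 37 C with compounds in DMSO alongside positive and negative controls, then read by ONE-Glo luminescence.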

[11] = qHTS assay to identify small molecule agonists of the estrogen related receptor (ERR) signaling pathway from Tox21 library (AID 1224849; calls by dose curve; note: nearly all actives have a fitted effect of over 15% in size); details: ERR reporter cell line, ONE-Glo luciferase, 18 h; at 92.4 µM (top of the series) unless noted
How it was run: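 Luciferase activity in ERR pathway reporter cells served as the agonist readout; exposure lasted 18 h at 37 C, with ONE-Glo detection after 30 min at room temperature.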

[12] = qHTS RealTime-Glo MT Cell Viability Assay in HepG2 cells - 24 hour (AID 1224867); note: nearly all actives have a fitted effect of over 50% in size; note: potency is the fitted concentration of half-maximal effect
How it was run: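 Tox21 10K library screened in qHTS format on HepG2 cells carrying RealTime-Glo reagents. Compounds were added after a 5 h preincubation, and the luminescent signal from continuous culture was measured repeatedly during 40 h treatment.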

[13] = A CellTox Green Cytotoxicity Assay to monitor cytotoxicity in HEK293 cells - 0 hour (AID 1224869); note: nearly all actives have a fitted effect of over 50% in size
How it was run: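 Real-time, in one plate: 600 HEK293 cells/well with dead-cell DNA dye, pinned compound after 5 h, 37 C incubation over 40 h; viable cells give no appreciable fluorescence.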

[14] = qHTS RealTime-Glo MT Cell Viability Assay in HepG2 cells - 40 hour (AID 1224870); note: nearly all actives have a fitted effect of over 50% in size; note: potency is the fitted concentration of half-maximal effect
How it was run: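 HepG2 cells (600/well) mixed with RealTime-Glo MT reagent, settled 5 h at 37 C/5% CO2 before compound addition. Nonlytic NanoLuc luminescence from viable-cell prosubstrate reduction read repeatedly during 40 h treatment at 37 C.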

[15] = biological target: Nuclear receptor subfamily 1 group I member 3 (Homo sapiens) (UniProt Q14994); assay: qHTS assay to identify small molecule antagonists of the constitutive androstane receptor (CAR) signaling pathway (AID 1224838); note: nearly all actives have a fitted effect of over 40% in size; note: potency is the fitted concentration of half-maximal effect
How it was run: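 Inhibition of CITCO-driven (50 nM final) CYP2B6 reporter expression is measured in HepG2 cells stably carrying hCAR. Fifteen compound concentrations are applied for 24 h at 37 C, followed by luciferase luminescence.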

[16] = biological target: Nuclear receptor subfamily 1 group I member 3 (Homo sapiens) (UniProt Q14994); assay: qHTS assay to identify small molecule agonists of the constitutive androstane receptor (CAR) signaling pathway (AID 1224839); note: nearly all actives have a fitted effect of over 15% in size; note: potency is the fitted concentration of half-maximal effect
How it was run: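 Compounds tested at 15 concentrations on HepG2 cells stably harbouring hCAR and CYP2B6-2.2kb reporter constructs, co-treated with PK11195 (0.75 uM final), 24 h at 37 C; luminescent reporter signal quantified.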

[17] = qHTS assay to identify small molecule agonists of H2AX - cell viability counter screen (AID 1224847; calls by dose curve; note: nearly all actives have a fitted effect of over 30% in size; note: potency is the fitted concentration of half-maximal effect)
How it was run: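 Compounds tested at 15 concentrations were incubated 3 hr at 37C with wild-type CHO-K1 cells; cellular ATP-based luminescence (CellTiter-Glo) indicated viability.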

[18] = qHTS RealTime-Glo MT Cell Viability Assay in HEK293 cells - 32 hour (AID 1224868)
How it was run: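 Luminescence generated by NanoLuc from substrate produced by living HEK293 cells served as the viability signal. Each value reflects the reading at its stated time point during continuous 40 h compound exposure at 37 C.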

[19] = qHTS assay to identify small molecule agonists of the hypoxia (HIF-1) signaling pathway (AID 1224846; active = well fitted activation curve with a large enough effect in the signal ratio in the repeat runs, not every such curve was filed as active; the % refers to the signal ratio)
How it was run: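 ME-180 HRE-bla reporter cells; compounds in DMSO, 17 h at 37C; read-out beta-lactamase via CCF4-AM FRET.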

Chain of Nuclear receptor subfamily 1 group I member 3 (Homo sapiens) (Q14994 whole entry, looked up): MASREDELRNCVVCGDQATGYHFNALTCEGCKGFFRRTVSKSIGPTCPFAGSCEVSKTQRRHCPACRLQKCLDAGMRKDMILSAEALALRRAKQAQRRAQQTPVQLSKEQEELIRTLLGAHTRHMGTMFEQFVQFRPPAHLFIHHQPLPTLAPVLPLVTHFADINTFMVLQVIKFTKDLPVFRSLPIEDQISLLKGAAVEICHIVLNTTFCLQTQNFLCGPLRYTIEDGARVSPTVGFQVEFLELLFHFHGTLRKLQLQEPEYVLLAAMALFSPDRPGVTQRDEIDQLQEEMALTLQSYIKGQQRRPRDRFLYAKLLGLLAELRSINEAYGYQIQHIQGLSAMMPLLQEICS
Chain of Luciferin 4-monooxygenase (Photinus pyralis) (P08659 whole entry, looked up): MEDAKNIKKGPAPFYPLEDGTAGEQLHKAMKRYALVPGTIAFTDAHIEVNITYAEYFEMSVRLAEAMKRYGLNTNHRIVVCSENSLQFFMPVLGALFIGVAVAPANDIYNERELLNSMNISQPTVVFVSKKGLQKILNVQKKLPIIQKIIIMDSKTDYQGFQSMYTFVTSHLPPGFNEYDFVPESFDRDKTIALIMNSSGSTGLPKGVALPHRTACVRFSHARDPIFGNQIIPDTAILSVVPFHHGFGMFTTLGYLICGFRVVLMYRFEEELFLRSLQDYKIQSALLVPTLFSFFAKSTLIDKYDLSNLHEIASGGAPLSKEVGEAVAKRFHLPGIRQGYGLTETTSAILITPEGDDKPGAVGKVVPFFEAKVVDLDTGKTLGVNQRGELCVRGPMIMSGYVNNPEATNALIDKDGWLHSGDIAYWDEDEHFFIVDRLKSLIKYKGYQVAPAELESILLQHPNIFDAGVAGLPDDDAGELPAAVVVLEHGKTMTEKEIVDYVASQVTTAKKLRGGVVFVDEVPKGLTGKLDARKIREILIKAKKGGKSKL
Chain of Thyrotropin receptor (Homo sapiens) (P16473 whole entry, looked up): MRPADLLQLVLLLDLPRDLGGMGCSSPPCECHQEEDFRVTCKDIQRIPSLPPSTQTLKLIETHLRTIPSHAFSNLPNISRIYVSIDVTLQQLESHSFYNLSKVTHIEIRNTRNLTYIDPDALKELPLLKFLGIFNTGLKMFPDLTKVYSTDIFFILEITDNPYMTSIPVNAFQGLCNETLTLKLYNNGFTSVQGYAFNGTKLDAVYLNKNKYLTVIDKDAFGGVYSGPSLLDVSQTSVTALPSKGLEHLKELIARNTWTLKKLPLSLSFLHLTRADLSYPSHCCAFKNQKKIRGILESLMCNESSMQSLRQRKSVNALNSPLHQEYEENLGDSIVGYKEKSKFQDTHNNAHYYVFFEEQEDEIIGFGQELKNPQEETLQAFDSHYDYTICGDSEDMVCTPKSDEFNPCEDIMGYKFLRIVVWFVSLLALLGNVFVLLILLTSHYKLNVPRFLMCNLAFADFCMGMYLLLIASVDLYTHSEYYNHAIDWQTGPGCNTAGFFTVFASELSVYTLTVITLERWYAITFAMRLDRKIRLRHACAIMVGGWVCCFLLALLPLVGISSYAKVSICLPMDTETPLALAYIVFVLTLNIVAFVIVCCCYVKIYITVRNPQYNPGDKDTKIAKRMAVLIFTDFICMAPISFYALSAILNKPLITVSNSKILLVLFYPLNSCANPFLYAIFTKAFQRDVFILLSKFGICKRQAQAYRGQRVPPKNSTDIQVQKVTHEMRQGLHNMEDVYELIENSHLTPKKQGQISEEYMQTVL

| Compound | Potency [1] | Potency [2] | Potency [3] | Potency [4] | Potency [5] | Potency [6] | Potency [7] | Potency [8] | Potency [9] | Potency [10] | activity change, positive = activation [11] | Potency [12] | Potency [13] | Potency [14] | Potency [15] | Potency [16] | Potency [17] | Potency [18] | Potency [19] |
| --- | --- | --- | --- | --- | --- | --- | --- | --- | --- | --- | --- | --- | --- | --- | --- | --- | --- | --- | --- |
| C#CC1(O)CCCCC1 | inactive | inactive | inactive | inactive | inactive | inactive | inactive | inactive | inactive | inactive | 1.06% | inactive | inactive | inactive | – | – | – | – | – |
| CCCCCCC[CH2][Sn]([Cl])([Cl])[CH2]CCCCCCC | inactive | inactive | inactive | – | 27.3 µM (active) | inactive | inactive | – | – | 61.1 µM (active) | -59.9% | inactive | inactive | inactive | inactive | inactive | inactive | inactive | – |
| CC[C@]1(O)CC[C@H]2[C@@H]3CCC4=CCCC[C@@H]4[C@H]3CC[C@@]21C | inactive | inactive | inactive | inactive | inactive | – | 15 µM (active) | inactive | inactive | – | -21.6% [at 42.5 µM] | inactive | inactive | inactive | 33.5 µM (active) | inactive | inactive | – | inactive |
| CCC(C)Br (stereo not given) | inactive | inactive | inactive | – | – | – | inactive | inactive | inactive | – | – | – | inactive | inactive | inactive | inactive | inactive | – | – |
| COP(=O)(OC)O/C(=C\Cl)c1cc(Cl)c(Cl)cc1Cl | inactive | inactive | inactive | – | 5.45 µM (active) | inactive | – | inactive | inactive | 21.7 µM (active) | -68.1% | – | inactive | – | – | – | inactive | inactive | – |
| CC(=O)[O][Pb]([c]1ccccc1)([c]1ccccc1)[c]1ccccc1 | 22.4 µM (active) | 5.45 µM (active) | 7.7 µM (active) | – | 6.86 µM (active) | – | – | 1.38 µM (active) | 0.8 µM (active) | 0.545 µM (active) | -77.1% | 1.1 µM (active) | inactive | 0.871 µM (active) | 1.54 µM (active) | inactive | 25.3 µM (active) | – | – |
| CCc1cccc(C)c1N(C(=O)CCl)[C@@H](C)COC | inactive | inactive | inactive | inactive | 30.6 µM (active) | inactive | 34.4 µM (active) | 49 µM (active) | – | 61.1 µM (active) | -67.3% | – | inactive | inactive | inactive | 19.3 µM (active) | – | inactive | inactive |
| ClCBr | inactive | inactive | inactive | inactive | inactive | inactive | inactive | inactive | – | inactive | 5.96% | inactive | inactive | inactive | inactive | inactive | inactive | inactive | – |
